Measurements published in PubChem BioAssay (NCATS).
Inconclusive results are not listed. The source made the active and inactive calls. Unless noted, the call rests on the fitted dose curve; in most records, active means well fitted activation curve with a large enough effect in the main read-out, with a control signal flat (not every such curve was filed as active); inconclusive means small, poorly fitted or top-dose-only effect, or effect the other way, or a change in a side signal; inactive means flat fitted curve, though single readings scatter.

Biological target: Mitogen-activated protein kinase 10 (Mus musculus) (UniProt Q61831)
Assay: JNK3 AlphaScreen Assay (AID 530; active means well fitted curve in either direction with a large enough effect, not every such curve was filed as active;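 further: kinase came from lysate of stimulated human HepG2 cells; signal reports phosphorylation of biotinylated GST-cJun 1-79 at Ser73 with 10 µM ATP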)
Settings: JNK3 lysate, c-Jun phosphorylation; series mostly up to 57.1 µM
Summary of the method: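 Room-temperature AlphaScreen kinase assay; pre-activated HepG2 lysate as JNK3 source, biotin-GST-cJun(1-79) substrate, 10 uM ATP, compound 15 min preincubation.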

Potency, inactive:
COc1cccc(Cn2c(=O)c(-c3cccs3)nc3cnc(Nc4ccccc4)nc32)c1
COc1cccc(Cn2c(=O)c(-c3cccc(F)c3)nc3cncnc32)c1
CS(=O)(=O)N1CCC2(CCCN(Cc3cc(C(F)(F)F)cc(C(F)(F)F)c3)C2)CC1
N#Cc1ccc(CN2CC[C@@]3(CCCN(C(=O)c4ccco4)C3)C2)cc1
O=c1c(-c2cccc(Cl)c2)nc2cncnc2n1Cc1ccc(F)cc1
Cc1cccc(CNc2ncncc2-c2cccc(NS(C)(=O)=O)c2)c1
CC(=O)N1CCC2(CC1)CCN(C(=O)Nc1cccc(C#N)c1)CC2
O=c1c(-c2ccc(Cl)cc2)nc2cncnc2n1Cc1ccccc1
COc1ccc(-c2nc3cnc(OC)nc3n(C3CC3)c2=O)cc1
O=c1c(-c2ccc(F)c(F)c2)nc2cncnc2n1Cc1ccc(F)cc1
O=C(c1cccc(F)c1)N1CCC2(CC1)CN(C(c1ccccc1)c1ccccc1)C2
COc1cccc(Cn2c(=O)c(-c3ccc(Cl)cc3)nc3cnc(N(C)C)nc32)c1
O=C(Nc1cccc(F)c1)N1CCC2(CC1)CCN(C(=O)c1cccc(F)c1)CC2
COc1ccc(C(=O)N2CCC[C@@]3(CCN(C(=O)Nc4cccc(F)c4)C3)C2)cc1
Cn1cccc1C(=O)N1CCC2(CC1)CN(C(=O)Nc1cccc(C#N)c1)C2
COC(=O)N1CCC[C@@]2(CCN(Cc3cc(C(F)(F)F)cc(C(F)(F)F)c3)C2)C1
Cc1noc(C)c1C(=O)N1CCC2(CCCN(c3ncccn3)C2)CC1
O=c1c(-c2ccc(F)cc2)nc2cnc(Nc3ccccc3)nc2n1C1CC1
COc1ccc(-c2nc3cnc(OC)nc3n(Cc3cccc(OC)c3)c2=O)cc1

Biological target: 3',5'-cyclic-AMP phosphodiesterase 4B (Homo sapiens) (UniProt Q07343)
Assay: qHTS Assay for Inhibitors of PDE-IV (AID 607)
Settings: HEK293 ACTOne CNG channel cells, membrane potential fluorescence; series mostly up to 22.9 µM
Summary of the method: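 The readout is membrane depolarisation from a cAMP-sensing CNG channel, detected with a potential dye at ex 535/em 590. Cells were HEK293-derived (endogenous PDE-IV) at 1000 cells/well, titrated up to 22.9 uM final.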

3',5'-cyclic-AMP phosphodiesterase 4B (Homo sapiens), sequence (Q07343 whole entry, looked up): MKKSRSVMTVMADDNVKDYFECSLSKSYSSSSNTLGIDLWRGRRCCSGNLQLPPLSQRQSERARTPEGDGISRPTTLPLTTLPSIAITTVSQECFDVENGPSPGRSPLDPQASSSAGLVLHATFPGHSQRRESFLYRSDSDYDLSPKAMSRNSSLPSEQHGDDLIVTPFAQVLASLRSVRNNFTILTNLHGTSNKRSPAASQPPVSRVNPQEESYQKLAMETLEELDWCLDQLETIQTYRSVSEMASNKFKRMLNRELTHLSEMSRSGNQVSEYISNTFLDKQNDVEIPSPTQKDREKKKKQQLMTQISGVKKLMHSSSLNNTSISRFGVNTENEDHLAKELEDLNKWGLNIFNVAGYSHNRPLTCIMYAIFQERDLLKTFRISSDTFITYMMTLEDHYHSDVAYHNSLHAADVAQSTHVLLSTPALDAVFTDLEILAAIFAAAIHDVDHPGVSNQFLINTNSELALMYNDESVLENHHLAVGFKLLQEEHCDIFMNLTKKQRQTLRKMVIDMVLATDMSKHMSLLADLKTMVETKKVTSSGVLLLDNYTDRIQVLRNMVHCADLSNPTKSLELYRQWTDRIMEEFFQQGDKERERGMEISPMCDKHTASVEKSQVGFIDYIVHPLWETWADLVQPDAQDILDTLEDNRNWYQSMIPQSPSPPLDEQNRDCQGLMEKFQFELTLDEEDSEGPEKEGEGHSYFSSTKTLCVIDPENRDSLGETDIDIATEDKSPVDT

Potency, inactive:
COCCn1c(=O)cnc2cnc(OCc3ccccc3)nc21
COc1ccc(NC(=O)N2CC3(CCN(C(=O)c4cccc(F)c4)CC3)C2)cc1
COc1ccc(C(=O)N2CCC[C@@]3(CCN(Cc4ccccc4OC)C3)C2)cc1
Cc1cnc(CNc2ncnc3ccc(-c4ccccc4C#N)cc23)cn1
COC(=O)N1CCC2(CCN(C(=O)Nc3ccc(OC)cc3)CC2)CC1
COc1ccc(C(=O)N2CCC3(CC2)CCN(c2cccc(-c4ccccc4)c2)CC3)cc1
COc1ccc(Oc2ncc3ncc(=O)n(Cc4cccc(OC)c4)c3n2)cc1
COCC(=O)N1CCC2(CCN(Cc3cc(C(F)(F)F)cc(C(F)(F)F)c3)CC2)CC1
O=C(c1csnn1)N1CCC2(CCCN(c3ncccn3)C2)CC1
O=C(Nc1ccccc1)N1CCC2(CCNCC2)CC1
COc1ccccc1CCn1c(=O)c(C)nc2cncnc21
N#Cc1ccc(CN2CC3(CCN(C(=O)c4csnn4)CC3)C2)cc1
COc1ccc(Oc2ncc3nc(C)c(=O)n(C4CC4)c3n2)cc1
COCCn1c(=O)c(-c2ccc(OC)cc2)nc2cnc(Oc3ccc(OC)cc3)nc21
COc1ccc(C(=O)N2CCC[C@@]3(CCN(C)C3)C2)cc1
N#Cc1cccc(NC(=O)N2CC[C@@]3(CCCN(C(=O)c4csnn4)C3)C2)c1
COc1ccc(-n2c(=O)c(-c3ccc(F)cc3)nc3cnc(OC)nc32)cc1
COc1cccc(Cn2c(=O)c(-c3cccs3)nc3cnc(Nc4ccccc4)nc32)c1
COc1cccc(Cn2c(=O)c(-c3cccc(F)c3)nc3cncnc32)c1
CS(=O)(=O)N1CCC2(CCCN(Cc3cc(C(F)(F)F)cc(C(F)(F)F)c3)C2)CC1
N#Cc1ccc(CN2CC[C@@]3(CCCN(C(=O)c4ccco4)C3)C2)cc1
Cc1cccc(CNc2ncncc2-c2cccc(NS(C)(=O)=O)c2)c1
CC(=O)N1CCC2(CC1)CCN(C(=O)Nc1cccc(C#N)c1)CC2
COc1cccc(Cn2c(=O)c(-c3cccc(Cl)c3)nc3cncnc32)c1
O=c1c(-c2ccc(Cl)cc2)nc2cncnc2n1Cc1ccccc1
COc1ccc(-c2nc3cnc(OC)nc3n(C3CC3)c2=O)cc1
O=c1c(-c2ccc(F)c(F)c2)nc2cncnc2n1Cc1ccc(F)cc1
